For five sequences, binding signal results are on record in PMC8384837, “Expanding the binding specificity for RNA recognition by a PUF domain”.

For the first test, the target named is PUM1 PUF domain R4-PFK (Homo sapiens, UniProt Q14671 828-1176, N971P;H972F;Q975K). Nature of the test: yeast three-hybrid, YBZ-1, SC-Leu-His + 0.5 mM 3-AT, 4 days. The conditions noted are these: tags: N-Gal4 AD-HA kept; label: inside an RPR1-promoter hybrid RNA with tandem MS2 sites; ssRNA. Summed up: (§1)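 Matching RNA elements and Pumilio-1 PUF domain libraries, randomized at the three base-contacting residues of every repeat, were co-expressed from a centromeric plasmid in strain YBZ-1 (LexA–MS2 coat fusion, HIS3 reporter). The repeat regions were PCR-amplified and Illumina-sequenced from cells grown four days on SC-Leu (input) or SC-Leu-His + 0.5 mM 3-AT (selection). The interaction score is the log change in variant frequency from input to selection. It is computed in log2, with a pseudocount of 1 for absent variants.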
Chain of PUM1 PUF domain R4-PFK (Q14671 828-1176 N971P/H972F/Q975K): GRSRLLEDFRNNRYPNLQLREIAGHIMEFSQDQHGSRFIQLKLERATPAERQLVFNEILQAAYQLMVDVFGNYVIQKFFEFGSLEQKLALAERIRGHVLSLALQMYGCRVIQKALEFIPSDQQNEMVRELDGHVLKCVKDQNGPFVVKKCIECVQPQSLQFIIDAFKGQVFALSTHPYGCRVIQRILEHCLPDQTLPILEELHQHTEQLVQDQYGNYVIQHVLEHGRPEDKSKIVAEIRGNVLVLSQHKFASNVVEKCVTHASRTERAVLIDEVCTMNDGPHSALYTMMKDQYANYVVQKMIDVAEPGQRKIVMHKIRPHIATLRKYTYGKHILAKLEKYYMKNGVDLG
As for “GGCUAGAACUAGUGGAUCCCCCGGCGCCCGGCGGCUCGAGCCCGGGUAAGUGUAAAUAGUCUGCAUGCCGCCGGGCGCCAUGCCUGCAGGUCGACUCUAGAAAACAUG”, the binding signal was 4.17 log2 enrichment (interaction score).
Same read-out and setting: in the case of “GGCUAGAACUAGUGGAUCCCCCGGCGCCCGGCGGCUCGAGCCCGGGUAAGUGUACAUAGUCUGCAUGCCGCCGGGCGCCAUGCCUGCAGGUCGACUCUAGAAAACAUG” it was 4.33 log2 enrichment (interaction score); in that of “GGCUAGAACUAGUGGAUCCCCCGGCGCCCGGCGGCUCGAGCCCGGGUAAGUGUAUAUAGUCUGCAUGCCGCCGGGCGCCAUGCCUGCAGGUCGACUCUAGAAAACAUG”, 6.46 log2 enrichment (interaction score).

In another test the target is PUM1 PUF domain R3-LWE (Homo sapiens, UniProt Q14671 828-1176, C935L;R936W;Q939E). The test is described as above. The conditions noted are these: tags: N-Gal4 AD-HA kept; label: inside an RPR1-promoter hybrid RNA with tandem MS2 sites; ssRNA. In a few lines: as §1
Chain of PUM1 PUF domain R3-LWE (Q14671 828-1176 C935L/R936W/Q939E): as the sequence (Q14671 828-1176 N971P/H972F/Q975K) above, with C108L, R109W, Q112E, P144N, F145H, K148Q counted along it
Turning to “GGCUAGAACUAGUGGAUCCCCCGGCGCCCGGCGGCUCGAGCCCGGGUAAGUGUAAAUAGUCUGCAUGCCGCCGGGCGCCAUGCCUGCAGGUCGACUCUAGAAAACAUG”, the binding signal was 3.37 log2 enrichment (interaction score).
Take “GGCUAGAACUAGUGGAUCCCCCGGCGCCCGGCGGCUCGAGCCCGGGUAAGUGUAAGUAGUCUGCAUGCCGCCGGGCGCCAUGCCUGCAGGUCGACUCUAGAAAACAUG”: the binding signal was 5.48 log2 enrichment (interaction score).
As to “GGCUAGAACUAGUGGAUCCCCCGGCGCCCGGCGGCUCGAGCCCGGGUAAGUGUAAUUAGUCUGCAUGCCGCCGGGCGCCAUGCCUGCAGGUCGACUCUAGAAAACAUG”, the binding signal was 1.78 log2 enrichment (interaction score).
